Growth data for 39 compounds are collected here from PubChem BioAssay (NCI).

About 83,000 compounds went through this panel and 20% of them were active in at least one assay; those are over-represented in the sample as a whole.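 Negative percent growth values reflect cell death: -40 means 40% of the cells present at the start died, and -100 means all died.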 A number with no mark means an inactive call. Active and inactive are the calls of the source. How the source made its calls: active means growth percent below 10; inactive means the rest.

The assay deals with COLO 205 colon. Nature of the assay: NCI-60 one-dose screen, 48 h (100 = growth as untreated, 0 = no growth, -100 = all killed). To be noted: 10 µM unless noted.
As for `CCOC(=O)c1ccc(N(CCC(=O)O)C(C)=O)cc1`, the growth was 119%.

For the compound `Nc1c(C(=O)Nc2cccc(Cl)c2)sc2ncc(Br)cc12`, the growth was 85.1%.

Turning to `CSC(=S)N/N=C(\C)c1ccccn1`, the growth was 24%.

Take `CC(=O)O[C@H]1[C@H](CC#CC#CC[C@@H]2C[C@]3(C)[C@H]4CC=C5[C@H]6[C@@H](C)[C@H](C)CC[C@]6(C(=O)NCCCCCCCCN)CC[C@@]5(C)[C@]4(C)CC[C@H]3C(C)(C)[C@H]2OC(C)=O)C[C@]2(C)[C@H]3CC=C4[C@H]5[C@@H](C)[C@H](C)CC[C@]5(C(=O)NCCCCCCCCN)CC[C@@]4(C)[C@]3(C)CC[C@H]2C1(C)C`: the growth is 114%.

In the case of `CC(C)COC(=O)NC(C)(C)C`, the growth was 106%.

Turning to `CCC(=O)NC(O)C(Cl)(Cl)C(C)Cl` (centres undefined), the growth is 114%.

For the compound `C#CCNC(=S)N/N=C(\C)c1ccccn1`, the growth is 19.6%.

As for `COc1ccc(-c2nnc(SCC(=O)Nc3ccc(C(=O)/C=C/c4ccc(Cl)cc4)cc3)n2-c2ccccc2)cc1`, the growth is 107%.

As to `CC1CCN(Cc2ccc(NC(=O)c3cc4ccc5cccnc5c4[nH]3)cc2)CC1`, the growth is -16.3% (active).

For `CC(C)N1CCN(c2ccncc2S(=O)(=O)N2CCN(C)CC2)CC1`, the growth was 105%.

On to `O=C(/C=C/c1ccccc1)n1c(-c2ccccc2)nc2ccccc21`, for which the growth is 109%.

Take `COC1CC(N)C2OC(c3ccccc3)OCC2O1` (centres undefined): the growth was 113%.

On to `COc1cccc(NC(=O)[C@H](C(C)C)n2c(=O)[nH]c3ccccc3c2=O)c1`, for which the growth is 108%.

In the case of `COc1ccc(-c2cnc3ccnn3c2-c2cc(OC)c(OC)c(OC)c2)cc1`, the growth was -31.2% (active).

Turning to `COc1cc2cc(C(=O)Nc3ccccc3)c(N)nc2cc1OC`, the growth was -93.3% (active).

For `O=C(C=P(c1ccccc1)(c1ccccc1)c1ccccc1)CCl`, the growth was -53.9% (active).

Consider `CCCCCCCCCCCCCCCCS(=O)(=O)Nc1cc(C(=O)NN)cc(C(=O)NN)c1`, for which the growth is 83.2%.

As to `COS(=O)(=O)CCN(CCOS(C)(=O)=O)S(C)(=O)=O`, the growth is 117%.

Take `CCn1c(CN2CCN(Cc3ccccc3)CC2)nc2cc(NC(=O)c3cccs3)ccc21`: the growth is -91.3% (active).

In the case of `CC(=O)c1ccc(-n2c(-c3cc(-c4ccsc4)n[nH]3)n[nH]c2=S)cc1`, the growth was 117%.

Take `CCN(CC)Cc1cc(Nc2ccnc3cc(Cl)ccc23)cc(-c2ccc(Cl)cc2)c1O`: the growth was 55.8%.

Consider `O=C(NCC(c1ccsc1)N1CCCCCC1)c1ccc(C(F)(F)F)cc1` (centres undefined), for which the growth was 102%.

As for `COc1cc(NC(C)CCCN)c2ncccc2c1Oc1ccc(Cl)cc1` (centres undefined), the growth is 6.98% (active).

For `O=C(c1ccccc1)N(CCCCl)C(=O)N(CCCCl)C(=O)c1ccccc1`, the growth was 102%.

With `COc1ccc(C2=CC(c3ccc(OC)cc3Br)N3C=CSC3=N2)cc1` (centres undefined), the growth was 80.3%.

In the case of `CC(=O)c1nn(-c2ccccc2)/c(=N\N=C\c2coc3ccc(F)cc3c2=O)s1`, the growth was 111%.

Consider `O=C(c1ccc(C(F)(F)F)c(Cl)c1)N(Cc1ccc(Cl)cc1)c1ccc(-c2cc(C(F)(F)F)[nH]n2)c(O)c1`, for which the growth is -73.8% (active).

With `C/C(=N\OC(=O)Nc1cccc(Cl)c1)c1ccccc1`, the growth is 117%.

As for `C/C(=C\C(=N\N=C(N)N)c1ccc(Cl)cc1)c1ccc(Cl)cc1`, the growth was -90.2% (active).

Turning to `O=C(NO)c1ccc(NCc2csc3ccccc23)cc1`, the growth was 50.1%.

In the case of `C#CC[C@@H]1C[C@]2(C)[C@H]3CC=C4[C@H]5CC(C)(C)CC[C@]5(C(=O)NCCCCN)CC[C@@]4(C)[C@]3(C)CC[C@H]2C(C)(C)[C@H]1OC(C)=O`, the growth was -49.7% (active).

Consider `Oc1ccc(Cl)cc1-c1cc(-c2ccccc2Cl)[nH]n1`, for which the growth is 104%.

As for `CC1C2CCC(C2)C1COCCOCCO` (centres undefined), the growth is 121%.

Consider `O=C1C(Cl)=C(N/N=c2/[nH][nH]/c(=N/NC3=C(Cl)C(=O)c4ccccc4C3=O)c3ccccc23)C(=O)c2ccccc21`, for which the growth is 52.5%.

For the compound `COc1ccc(/C=c2\c(=O)n(-c3ccccc3)c3nn4c(n23)=NNC42CCCCC2)cc1`, the growth is 105%.

For the compound `CCNC(=S)N(Cc1ccccc1)Cc1ccccc1`, the growth was 132%.

With `N#CC1=C(N)Oc2nc[nH]c(=O)c2C1c1cccs1` (centres undefined), the growth is 106%.

Turning to `CCN(C(=O)Nc1cccc2ccccc12)c1ccccc1`, the growth is 105%.

On to `COc1ccc(-c2nc(-c3cc(OC)cc(OC)c3)[nH]c2-c2ccc(OC)cc2)cc1`, for which the growth was 34.2%.
